# Source: PubChem (National Center for Advancing Translational Sciences (NCATS))
# The entries come from a sample that favours hits as a whole.
# ALOX12 inh – blocks human arachidonate 12S-lipoxygenase. P18054. purified 12hLO, xylenol orange hydroperoxide absorbance. Potency, µM (titrated, usually from 108 µM), actives largely listed as inhibitors. 1.1% of 580,000 active
# Target sequence (P18054 whole entry, looked up): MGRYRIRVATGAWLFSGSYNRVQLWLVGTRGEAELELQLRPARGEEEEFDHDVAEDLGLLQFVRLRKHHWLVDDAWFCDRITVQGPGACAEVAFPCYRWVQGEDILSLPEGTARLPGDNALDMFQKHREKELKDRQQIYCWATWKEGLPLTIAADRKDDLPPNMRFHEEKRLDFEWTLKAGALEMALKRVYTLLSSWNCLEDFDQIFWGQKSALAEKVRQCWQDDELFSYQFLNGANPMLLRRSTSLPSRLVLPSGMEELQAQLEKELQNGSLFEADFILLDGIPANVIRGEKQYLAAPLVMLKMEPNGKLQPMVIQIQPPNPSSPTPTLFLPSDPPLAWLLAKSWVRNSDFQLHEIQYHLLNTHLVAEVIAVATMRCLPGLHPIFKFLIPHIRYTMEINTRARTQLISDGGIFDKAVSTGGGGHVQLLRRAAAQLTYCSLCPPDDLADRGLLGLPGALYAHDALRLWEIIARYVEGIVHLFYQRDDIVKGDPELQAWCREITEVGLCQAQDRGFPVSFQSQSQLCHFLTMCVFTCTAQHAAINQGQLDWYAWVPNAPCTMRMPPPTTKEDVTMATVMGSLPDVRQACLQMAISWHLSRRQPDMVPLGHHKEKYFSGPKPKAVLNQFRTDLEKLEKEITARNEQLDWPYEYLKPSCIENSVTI
#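 Purified human 12hLO at 150 nM in 25 mM Hepes, 0.01% Triton X-100, pH 7.0, preincubated 15 min at room temperature with compound. Reaction started with 40 uM arachidonic acid, 30 min at room temperature. Hydroperoxide measured by Fe-xylenol orange, 573/405 nm absorbance ratio.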
# HT1080NT lethal – kills 2HG-producing HT-1080-NT fibrosarcoma cells. HT-1080-NT fibrosarcoma viability, CellTiter-Glo ATP luminescence, 48 h. Potency, µM (doses to about 46.1 µM), most hits filed as cytotoxic. 1.6% of 360,000 active;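 further: NT is the 2HG producing partner of a matched IDH1 knockdown line; nearly all actives have a fitted effect of over 55% in size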
#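 Fibrosarcoma NT cells, 750 per well in 5% FBS RPMI, were exposed to compound for 48 hours. Viability: CellTiter-Glo luminescence.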
# HT1080 IDH1KD tx – HT-1080 IDH1 knockdown cell toxicity (counter line); HT-1080 IDH1 knockdown viability, ATP luminescence, 48 h; Potency, µM (highest dose often 46.1 µM), most hits filed as cytotoxic; 2% of 360,000 active
#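 Knockdown cells (IDH1KD HT-1080) received compounds 2 h after plating at 750 cells/well and were kept 48 h at 37 °C in 5% FBS RPMI. A CellTiter-Glo luminescence read gave % activity for curve fitting.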
# TDP1 cell noCPT – qHTS for Inhibitors of human tyrosyl-DNA phosphodiesterase 1 (TDP1): qHTS in cells in absence of CPT; DT40 Tdp1-/- hTDP1 cells, no CPT, ATP luminescence, 48 h; Potency, µM (highest dose often 46.2 µM), actives largely listed as inhibitors; 15% of 420,000 active; further: nearly all actives have a fitted effect of over 55% in size
#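 Compound effects on proliferation are scored in DT40 Tdp1-/-;hTDP1 cells in the absence of CPT. ATP levels (CellTiter-Glo luminescence) are recorded after a ≥48 hr, 37 °C incubation.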
# IL-1B inflam inh – inflammasome signaling inhibition, IL-1 beta readout. AID 743279. 4.7% of 360,000 active. THP-1 LPS/ATP IL-1B secretion, AlphaLISA, 16 h; stronger effect = lower value. activity change, % at 57.5 µM; in the data active means activity change below about -50%; inconclusive means mostly about -30% to -49%
#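 Secreted IL-1B measured by AlphaLISA bead assay after 16 h compound exposure of THP-1 cells; compounds (final up to 57.5 uM) added 1 h before LPS (250 ng/mL) and ATP (1.25 mM) stimulation; lower signal means less secretion.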
# DT40 TDP1 CPT – DT40-hTDP1 cell growth loss with CPT | chicken DT40 Tdp1-/-;hTDP1 cells + 20 nM CPT, ATP luminescence, 48 h | Potency, µM (doses to about 46.2 µM), most hits filed as inhibitors | 12% of 420,000 active | AID 686979; further: nearly all actives have a fitted effect of over 55% in size
#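 Chicken DT40 Tdp1-/- cells complemented with human TDP1, 400 cells/well, exposed to compounds plus 20 nM camptothecin for at least 48 h at 37 C; viability read as ATP content by CellTiter-Glo luminescence.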
# Hits are given with their value; - = inactive; ? = inconclusive; . = no result shown. Unless noted, the call rests on the fitted dose curve; in most records, active means well fitted curve in the direction sought with a large enough effect; inconclusive means small, poorly fitted or top-dose-only effect, or another doubt; inactive means no such curve, though single readings can be large; an effect the other way counts as inactive or inconclusive.
SMILES,ALOX12 inh,HT1080NT lethal,HT1080 IDH1KD tx,TDP1 cell noCPT,IL-1B inflam inh,DT40 TDP1 CPT
O=C(CCc1cn(Cc2ccccc2Cl)c2ccccc12)NC1CCCCC1,-,.,.,16.4µM,.,?
CC1=NN(C(=O)Cn2nc([N+](=O)[O-])cc2C)C(O)(C(F)(F)F)C1 (stereo not drawn),-,-,-,-,-,-
O=C(NC[C@H]1OC[C@@H](N(Cc2ccccc2)Cc2ccccc2)[C@@H]1O)c1ccccc1,-,.,.,.,.,.
COc1ccccc1-c1cc(NC=O)c2ncc(-c3ccc(F)cc3)n2c1,?,?,18.4µM,18.4µM,-,13µM
Cc1ccc(/C=C(/CC(=O)O)c2nc3ccccc3o2)s1,-,.,.,.,.,.
O=C(Nc1nc2ccccc2[nH]1)C1CCC1,-,?,?,23.1µM,-,?
CC(C)(C)NC(=O)C(c1ccc(-c2ccccc2)cc1)N(C[C@H]1CC[C@@H]([C@@H]2CC[C@H](CO)O2)O1)C(=O)c1ccc(-c2ccccc2)cc1 (stereo partly drawn),.,-,?,15µM,-55,?
O=c1[nH]ncc2c3ccccc3n(Cc3ccccc3F)c12,-,-,-,?,-,-
Cc1cccc(NC(=O)/C(C#N)=C/c2ccc(C)o2)c1,-,.,.,-,.,-
N#Cc1cccc(-c2ccc3ncnc(N4CCNCC4)c3c2)c1,-,.,.,?,.,-
O=C(Cc1cccs1)NNC(=S)NCc1ccc(Cl)cc1,?,-,-,-,-,-
O=C(OCc1ccc([N+](=O)[O-])cc1)c1ccc(OC(F)(F)F)cc1,-,.,.,.,.,.
COc1cccc(NC(=S)NCc2ccc3c(c2)cc(C)n3C)c1,?,-,-,16.4µM,-,-
CCn1c(=NC(=O)c2ccc(S(=O)(=O)N3CCCCC3)cc2)sc2cccc(OC)c21,-,.,.,1.46µM,.,2.59µM
Cc1ccc2c(c1)C(=O)N1[C@H]3c4cc(C)ccc4OC[C@@H]3[C@H](c3ccccc3)[C@]1(C)C(=O)N2,-,?,7.3µM,13µM,-53,12µM
COc1ccccc1-c1nnc(SC(C(=O)N2CCOCC2)c2ccccc2)n1C1CCCCC1 (stereo not drawn),-,.,.,.,.,.
CN(C)c1ccc(/C=C2/C=C(c3ccc4c(c3)CCCC4)OC2=O)cc1,-,-,-,?,-,?
O=C(NC(c1ccc(F)cc1)c1ccc2ccccc2n1)C1CCN(Cc2cccc(C(F)(F)F)c2)CC1 (stereo not drawn),-,6.5µM,5.8µM,5.2µM,-89,2.9µM
CC(C)(C)OC(=O)CC(S(=O)(=O)c1ccccc1)S(=O)(=O)c1ccccc1,-,?,?,0.92µM,-51.4,1.3µM
Cc1ccc(Cc2c(-c3ccc(Cl)cc3)nc3cc(C)c(Br)c(C)n23)cc1,8.9µM,-,-,-,-,?
O=C(Cn1c(=O)oc2ccccc21)Nc1ccccc1Cl,?,-,-,?,-,-
Cc1nnc2ccc(-c3cccc(NS(=O)(=O)c4ccccc4[N+](=O)[O-])c3)nn12,-,?,?,15µM,-,23µM
O=S(=O)(NC[C@H]1O[C@@H](CO)[C@@H](O)[C@H]1N1CCN(c2ccccc2)CC1)c1ccc(F)cc1,22µM,.,.,.,.,.
CC1CCCN(S(=O)(=O)c2ccc(NC(=O)Cc3ccc(S(=O)(=O)N4CCOCC4)s3)cc2)C1 (stereo not drawn),-,-,-,18.4µM,?,?
C[C@H](C(=O)NCCN1CCOCC1)C1CC[C@@]2(C)Cc3sc(CSc4ccccc4)nc3[C@@H](C)[C@@H]2[C@H]1O (stereo partly drawn),-,.,.,.,.,.
SMILES,ALOX12 inh,HT1080NT lethal,HT1080 IDH1KD tx,TDP1 cell noCPT,IL-1B inflam inh,DT40 TDP1 CPT
COc1cccc(OC)c1C(=O)Nc1c(C(=O)N2CCN(Cc3ccccc3)CC2)oc2ccccc12,-,.,.,.,.,.
CC(NCc1cccc(C#N)c1)c1ccc(Cl)cc1Cl (stereo not drawn),-,.,.,.,.,.
Nc1ccc(Cl)c[n+]1Cc1cccc2cccnc12,-,-,-,?,-,-
CCCCCc1ccc(-c2cn(CC3CCCCC3)nn2)cc1,-,-,-,8.9µM,-,?
COc1cccc(S(=O)(=O)N2CC(n3cc(C(=O)NCc4ccncc4)nn3)C2)c1,-,.,.,.,.,.
C[C@H](CO)N1C[C@H](C)[C@@H](CN(C)C(=O)Nc2ccccc2)Oc2c(NC(=O)Nc3ccc(C(F)(F)F)cc3)cccc2C1=O,?,?,?,?,-,13µM
O=C(Nc1ccc(OCC(F)(F)C(F)F)c(C(F)(F)F)c1)c1ccccc1,-,?,?,23µM,?,23µM
